# Results published in PubChem BioAssay (NCATS).
# Several values for one entry are separate records, joined by “and”; a condition that tells them apart may be missing. Equal values may be shown once. Values without a mark were called inactive. Inconclusive results are not listed. A call without a number means that no potency is given here. Activity calls are given as the source filed them. Unless noted, calls follow the shape of the dose curve; as a rule, active = well fitted curve in the direction sought with a large enough effect; inconclusive = small, poorly fitted or top-dose-only effect, or another doubt; inactive = no such curve, though single readings can be large; an effect the other way counts as inactive or inconclusive.
# Experiments:
# CASKI = assay: Primary qHTS to identify gynecologic anti-cancer compounds using libraries of approved drugs and bioactive compounds (AID 1345084); settings: Gynecologic cancer cell panel viability, ATPlite luminescence, 48 h; series mostly up to 57.5 µM; also: nearly all actives have a fitted effect of over 55% in size
# Procedure, shortened: (§1)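 Five-concentration response, 48 h; readout is ATP-driven luciferase luminescence.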
# Es-2 = assay: as above; settings: Gynecologic cancer cell panel viability, ATPlite luminescence, 48 h; series mostly up to 57.5 µM
# Procedure, shortened: as §1
# HeLa = assay: as above; settings: Gynecologic cancer cell panel viability, ATPlite luminescence, 48 h; series mostly up to 57.5 µM
# Procedure, shortened: as §1
# Hek293T = assay: as above; settings: Gynecologic cancer cell panel viability, ATPlite luminescence, 48 h, control line for the selectivity index; series mostly up to 57.5 µM
# Procedure, shortened: as §1
# JEG-3 = assay: as above; settings: Gynecologic cancer cell panel viability, ATPlite luminescence, 48 h; series mostly up to 57.5 µM
# Procedure, shortened: as §1
# OV90 = assay: as above; settings: Gynecologic cancer cell panel viability, ATPlite luminescence, 48 h; series mostly up to 57.5 µM
# Procedure, shortened: as §1
# PA-1 = assay: as above; settings: Gynecologic cancer cell panel viability, ATPlite luminescence, 48 h; series mostly up to 57.5 µM
# Procedure, shortened: as §1
# SKOV3 = assay: as above; settings: Gynecologic cancer cell panel viability, ATPlite luminescence, 48 h; series mostly up to 57.5 µM
# Procedure, shortened: as §1
# Tov-21-G = assay: as above; settings: Gynecologic cancer cell panel viability, ATPlite luminescence, 48 h; series mostly up to 57.5 µM
# Procedure, shortened: as §1
# Tov112D = assay: as above; settings: Gynecologic cancer cell panel viability, ATPlite luminescence, 48 h; series mostly up to 57.5 µM
# Procedure, shortened: as §1
# [1] = Drug repurposing screens with cells derived from glioblastoma tumor samples (AID 1345199); settings: GBM patient neurospheres viability, ATP luminescence, 48 h; also: nearly all actives have a fitted effect of over 40% in size; also: potency is read from the fitted curve at half-maximal effect
# Procedure, shortened: (§2)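 Four patient lines of CD133+ GBM neurospheres were screened at several concentrations; hits were retested in those lines plus three slower-growing GBM lines, using 48-hour treatment and ATP-based viability.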
# astro = assay: as above; settings: viability, ATP luminescence, 48 h; series mostly up to 45.9 µM
# Procedure, shortened: as §2
# [2] = target: Nuclear receptor subfamily 1 group I member 2 (Rattus norvegicus) (UniProt Q9R1A7); assay: qHTS assay for small molecule activators of the rat pregnane X receptor (rPXR) signaling pathway (AID 651751; call rule not given here); settings: rPXR reporter cells, luciferase (One-Glo), 24 h
# [3] = qHTS assay for small molecule activators of the human pregnane X receptor (PXR) signaling pathway (AID 720659; call rule not given here)
# [4] = at 20 µM (top of the series), tumour line C
# [5] = at 21.2 µM (top of the series), tumour line B
# [6] = at 21.2 µM (top of the series), tumour line D
# [7] = at 45.9 µM (top of the series), tumour line B
# [8] = at 45.9 µM (top of the series), tumour line D
# [9] = at 46 µM (top of the series), tumour line A
# [10] = at 46.1 µM (top of the series), tumour line C
# Chain of Nuclear receptor subfamily 1 group I member 2 (Rattus norvegicus) (Q9R1A7 whole entry, looked up): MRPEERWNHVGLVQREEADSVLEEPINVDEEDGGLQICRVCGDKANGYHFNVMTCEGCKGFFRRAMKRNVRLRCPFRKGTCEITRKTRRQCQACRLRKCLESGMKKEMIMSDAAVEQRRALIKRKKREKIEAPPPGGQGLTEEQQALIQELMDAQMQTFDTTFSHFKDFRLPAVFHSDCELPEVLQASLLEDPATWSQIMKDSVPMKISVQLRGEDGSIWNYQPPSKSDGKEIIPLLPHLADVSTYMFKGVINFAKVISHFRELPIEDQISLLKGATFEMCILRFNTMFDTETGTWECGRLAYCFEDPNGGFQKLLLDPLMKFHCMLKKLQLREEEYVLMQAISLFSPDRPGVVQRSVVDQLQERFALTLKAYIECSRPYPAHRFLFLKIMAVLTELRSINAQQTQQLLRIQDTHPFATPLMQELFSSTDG
SMILES,Potency (CASKI),Potency (Es-2),Potency (HeLa),Potency (Hek293T),Potency (JEG-3),Potency (OV90),Potency (PA-1),Potency (SKOV3),Potency (Tov-21-G),Potency (Tov112D),"activity, negative = cell killing [1, 4]","activity, negative = cell killing [1, 5]","activity, negative = cell killing [1, 6]",Potency (astro),"activity, negative = cell killing [1, 7]","activity, negative = cell killing [1, 8]","activity, negative = cell killing [1, 9]",max response [2],outcome [3],"activity, negative = cell killing [1, 10]"
CCCCN(CCCC)CCCOC(=O)c1ccc(N)cc1,inactive,inactive,inactive,inactive,inactive,inactive,inactive,inactive,inactive,inactive,-6.46%,6.6%,-16%,inactive,–,–,–,–,–,–
O=S(=O)(O)NC1CCCCC1,inactive,inactive,inactive,inactive,inactive,inactive,inactive,inactive,inactive,inactive,–,–,–,inactive,-10.5%,-5.78%,-19.1%,1.16%,inactive,–
COc1ccc2c(c1)C(=O)N(CCc1ccc(S(=O)(=O)NC(=O)NC3CCCCC3)cc1)C(=O)C2(C)C,inactive,inactive,inactive,inactive,inactive,inactive,inactive,inactive,inactive,inactive,-4.28%,-10.5%,-7.62%,inactive,–,–,–,–,–,–
O=C(O)[C@@H]1CSCN1,inactive,inactive,inactive,inactive,inactive,inactive,inactive,inactive,inactive,inactive,–,–,–,inactive,0.874%,4.12%,–,–,–,-12.1%
O=C1c2c(O)cccc2Cc2cccc(O)c21,inactive,inactive,inactive,inactive,inactive,inactive,inactive,inactive,inactive,inactive,–,–,–,inactive,-7.97%,–,-24.5%,-0.627%,inactive,-8.57%
COc1ccc2cc1Oc1cc3c(cc1OC)CC[N+](C)(C)[C@H]3Cc1ccc(cc1)Oc1c(OC)c(OC)cc3c1[C@@H](C2)[N+](C)(C)CC3,inactive,inactive,inactive,inactive,inactive,inactive,inactive,inactive,inactive,inactive,–,–,–,inactive,-14.8%,-5.75%,–,–,–,-3.48%
CN1[C@@H]2CC[C@H]1CC(OC(=O)C(O)c1ccccc1)C2 (stereo partly drawn),inactive,inactive,inactive,inactive,inactive,inactive,inactive,inactive,inactive,inactive,–,–,–,inactive,-0.798% and -13.6% and 4.01%,-19% and -5.08% and -5.73%,–,–,–,11.2% and -12.9% and 5.16%
CN1CCOC(c2ccccc2)c2ccccc2C1 (stereo not drawn),inactive,inactive,inactive,inactive,inactive,inactive,inactive,inactive,inactive,inactive,10.6%,-10.4%,-4.89%,inactive,–,–,–,–,–,–
Cc1c(Cl)cccc1Nc1ccccc1C(=O)O,inactive,inactive,inactive,inactive,inactive,inactive,inactive,inactive,inactive,inactive,–,–,–,11.2 µM (active),-21.5%,-17%,–,–,–,-5.72%
CCn1cc(C(=O)O)c(=O)c2cnc(N3CCNCC3)nc21,inactive,inactive,inactive,inactive,inactive,inactive,inactive,inactive,inactive,inactive,–,–,–,inactive,–,–,–,–,–,–
COc1ccccc1O,inactive,inactive,inactive,inactive,inactive,inactive,inactive,inactive,inactive,inactive,–,–,–,inactive,–,–,–,–,inactive,–
